Source: PubChem (National Center for Advancing Translational Sciences (NCATS))
Hits are enriched below; roughly 11% of the tested compounds scored in any of these assays.
NS1 inh: inhibitors of influenza NS1 protein function; AID 2326; Potency, µM (series often up to 46.1 µM), without a hit: at the top dose activity, positive = more growth; actives 0.4% (n = 270,000); calls by dose curve; further: actives are rising curves; nearly all actives have a fitted effect of over 50% in size
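S. cerevisiae expressing influenza A NS1, grown in glucose, washed, then diluted 1:100 into pH 6.0 -URA galactose medium with 23 nl compound. Growth recovery read as OD600; NS1-free strain serves as control.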
Sm TGR inh: inhibitors of Schistosoma mansoni thioredoxin glutathione reductase | Potency, µM (top dose mostly 114 µM), inactives show at the top dose activity change, negative = inhibition, actives largely listed as inhibitors | purified TGR, DTNB reduction, TNB absorbance 405 nm | actives 3% (n = 360,000) | AID 485364 | Q962Y6; further: on the % scale 0 is the no-effect control and ±100 the full control effect; nearly all actives have a fitted effect of over 60% in size
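Kinetic colorimetric format: TGR-catalysed, NADPH-driven DTNB reduction monitored via TNB absorbance. Enzyme dispensed at 20 nM; compound exposure 15 min at room temperature before reaction start.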
Pf growth 96h: P. falciparum growth inhibition at 96 hour, primary screen for plastid delayed-death inhibitors | Potency, µM (doses to about 28.7 µM), without a hit: at the highest dose activity change, negative = inhibition, hits mostly inhibitors | P. falciparum luciferase reporter growth, 96 h | actives 6.9% (n = 320,000) | AID 504834; further: on the % scale 0 is the no-effect control and ±100 the full control effect
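Luminescence readout: decreased luciferase signal marks inhibited growth of reporter-expressing P. falciparum in infected red cells (2% hematocrit, 0.05% parasitemia final), exposed to compound two generations (96 h, 37 C, 5% CO2).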
AMA1 RON2 block: AMA1-RON2 (P. falciparum) interaction inhibition. AlphaScreen AMA1-biotinylated RON2 peptide binding. Potency, µM (highest dose often 58.2 µM), for inactives: at the top dose activity change, negative = inhibition, actives largely listed as inhibitors. actives 0.2% (n = 360,000);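 further: 0% = vehicle wells and -100% = peptide control; nearly all actives have a fitted effect of over 45% in size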
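AMA1 (3D7) with his tag at 25 nM final met compounds first, then biotinylated RON2 peptide at 25 nM; detection used donor plus acceptor beads, 10 µg/mL apiece, read by AlphaScreen after 30 min at room temperature.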
Pf growth 48h: P. falciparum growth inhibition at 48 hours (one generation) | P. falciparum luciferase growth in erythrocytes, 48 h | Potency, µM (doses to about 28.7 µM), for inactives: top-dose activity change, negative = inhibition, most hits filed as inhibitors | actives 5.9% (n = 310,000) | AID 504832; further: on the % scale 0 is the no-effect control and ±100 the full control effect
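Cell-based growth assay: transgenic P. falciparum expressing firefly luciferase, cultured in red cells within RPMI 1640 containing 0.5% w/v Albumax, 24 mM bicarbonate and gentamycin. A drop in luciferase activity indicates inhibition.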
* hit, by the source's call; ? = inconclusive; . = no result given; [ ] = remark or other dose. Unless noted, the call rests on the fitted dose curve; in most records, active means well fitted curve in the direction sought with a large enough effect; inconclusive means small, poorly fitted or top-dose-only effect, or another doubt; inactive means no such curve, though single readings can be large; an effect the other way counts as inactive or inconclusive. Potency means the concentration at half of the fitted maximal effect.

SMILES	NS1 inh	Sm TGR inh	Pf growth 96h	AMA1 RON2 block	Pf growth 48h
CC(C)(C)OC(=O)N1CCC(c2c(C(=O)NCCN3CCOCC3)cnn2-c2ccc(F)cc2F)CC1	.	3.6%	.	.	.
CCc1cccc(NC(=O)CCS(=O)(=O)c2cc(Br)cc3c2N(C(C)=O)CC3)c1	.	4.3%	.	.	.
N#C/C(=C\c1ccccc1[N+](=O)[O-])C(=O)NCc1ccccc1	-0.8%	-1.7%	?	10.4%	14.7µM*
N#Cc1cc2c(=O)n3ccccc3nc2n(-c2nnc(SCc3ccc(F)cc3)s2)c1=O	.	5.0%	.	.	.
CC(=O)N(CCC(Cc1ccccc1)c1ccco1)Cc1ccco1 (stereo unspecified)	2.3%	22.4µM*	?	-3.4%	?
CCCNC(=O)c1nnsc1S(=O)(=O)c1ccc(Cl)cc1	.	0.316µM*	6.6%	1.2%	0.2%
CCOC(=O)[C@]12CCCC=C1N(Cc1ccc3c(c1)OCO3)C(=O)[C@H](CC(=O)NCC1CCCCC1)C2	.	.	.	-23.3%	.
CCN1C(=O)c2cccc3c(S(=O)(=O)N(C(=O)c4ccncc4)c4ccc(OC)cc4)ccc1c23	?	-11.9%	13.1µM*	40.2%	14.7µM*
CN(Cc1ccccn1)Cc1cn(Cc2ccccc2)nc1-c1ccc2c(c1)OCO2	4.8%	.	?	10.4%	?
Cc1c(C(=O)O)cccc1-c1ccc(/C=C2/NC(=O)N(c3ccccc3)C2=O)o1	5.2%	-26.6%	7.7%	11.2%	32.6%
Cc1noc(C(=O)Nc2cccc(Cl)c2)c1Cl	-2.3%	-30.0%	9.28µM*	5.2%	108.9%
Cc1ccsc1/C=N/NC(=O)c1ccc(-n2cccc2)cc1	7.5%	29.6%	-46.6%	34.0%	?
CCCCOc1ccc(NC(=O)Cn2nnnc2-c2ccccc2F)cc1	.	-0.1%	.	.	.
Cc1ccc(NC(=S)N(CCCN2CCOCC2)Cc2cccnc2)cc1C	-2.4%	26.0%	14.2%	-10.6%	5.7%
CCOC(=O)C(=CNc1nc(-c2ccccc2)c(C(=O)Nc2ccc(-c3ccccc3)cc2)s1)C(=O)OCC	9.0%	-2.1%	14.7µM*	0.0%	?
Cc1nc2cc(F)ccc2n1C1CCN(Cc2nnnn2CCc2ccccc2)CC1	-58.7%	7.8%	?	-5.9%	9.28µM*
CCOC(=O)C1CCN(C(=O)C2CCC(=O)N(CC3CCCCC3)C2)CC1 (stereo unspecified)	2.4%	-24.1%	?	0.0%	-3.4%
N=C1C=CC(=C(c2ccc(N)cc2)c2ccc(N)cc2)C=C1	-4.5%	.	.	14.1µM*	.
O=C(CSc1nc2ccccc2c(=O)n1C1CC1)NCc1ccccc1	-55.6%	13.9%	14.7µM*	-10.8%	-9.1%
COc1cc(NC(=O)c2ccc(-c3cccc([N+](=O)[O-])c3)o2)ccc1NC(=O)C(C)C	-8.4%	-22.5%	-13.0%	11.4%	10.4µM*
CSc1cccc(NC(=S)N2CCC(N(C)C3CCCCC3C)CC2)c1 (stereo unspecified)	.	22.4µM*	-12.0%	-8.9%	-29.9%
Cc1ccc(-c2cc(C(=O)N/N=C/c3ccco3)n[nH]2)s1	10.2%	-27.5%	67.8%	22.6%	10.4µM*
CC1(C)CC(=O)c2cc(OCC(=O)NCc3cccnc3)ccc2O1	5.3%	0.0%	13.1µM*	-0.9%	0.0%
COc1ccc(OC)c(CN2CCN(C(=O)c3cc4ccccc4cc3O)CC2)c1	1.5%	6.6%	2.33µM*	?	4.65µM*
O=C1N(Cc2cccnc2)C[C@@H]2C[C@@H](c3ccc4nsnc4c3)N3CCC[C@@]123	4.3%	-32.4%	?	-13.6%	?
SMILES	NS1 inh	Sm TGR inh	Pf growth 96h	AMA1 RON2 block	Pf growth 48h
CCN(CC)C(=O)C(Oc1ccc(S(=O)(=O)N2CCCC2)cc1[N+](=O)[O-])c1ccccc1 (stereo unspecified)	5.9%	2.7%	?	4.5%	?
O=C(N/N=C(\c1ccccc1)c1cccnc1)c1cc(O)ccc1O	0.9%	39.8µM*	16.4%	.	5.3%
CS(=O)(=O)N(Cc1cccc(CN(C(C(=O)O)c2ccccc2)S(C)(=O)=O)c1)C(C(=O)O)c1ccccc1 (stereo unspecified)	21.1%	5.01µM*	-7.9%	-9.0%	16.2%
N#CC(C#N)=Cc1cc(O)c(O)c(O)c1	15.6%	.	10.7µM*	.	7.57µM*
CCOCCCNC(=O)c1ccc(OC)c(OC2CCN(C(C)C)CC2)c1	27.7%	3.0%	14.7µM*	14.6%	12.6%
O=C1COc2ccc(C(=O)COC(=O)/C=C/c3ccc(Br)o3)cc2N1	.	-27.7%	19.8%	?	6.2%
CCOC(=O)C1CCN(c2nc3ccccc3nc2C(C#N)C(=O)OCCOC)CC1 (stereo unspecified)	3.0%	-22.1%	?	20.6%	?
O=C(O)CCC(=O)N1CCC[C@H]1C(=O)O	5.7%	-0.9%	47.1%	-7.9%	0.9%
Cc1ccccc1OCC(=O)NCC(c1cccs1)N1CCOCC1 (stereo unspecified)	.	0.4%	-13.6%	10.3%	-13.4%
Fc1cccc(C2NN=C(c3ccccc3)S2)c1 (stereo unspecified)	17.2%	4.0%	246.1%	14.3%	270.4%
CN(Cc1ccccc1)Cc1c(O)ccc2ccccc12	10.0%	0.891µM*	?	?	-3.8%
COc1ccc(CCNC(=O)CCNS(=O)(=O)c2cccc(Cl)c2)cc1OC	.	1.0%	?	8.0%	-16.9%
Cn1cnc([N+](=O)[O-])c1Sc1nc2ccccc2[nH]1	7.5%	1.41µM*	?	8.3%	?
COCCn1c(SCCCC(=O)c2ccc(Br)cc2)nnc1-c1ccncc1	-5.2%	-10.8%	13.1µM*	19.9%	.
COc1ccc(C(=O)Nc2cc(=O)[nH]c3ncnn23)cc1	-0.7%	1.3%	14.6%	-15.0%	43.1%
O=C(O)CC1CCCC(c2ccccc2)C1=O (stereo unspecified)	-7.7%	1.8%	13.1µM*	3.8%	-5.6%
O=C(COc1cc2oc(=O)c3c(c2cc1Cl)CCC3)NCCCN1CCCC1=O	-8.6%	-9.8%	13.1µM*	1.9%	?
CCOc1ccc(Oc2ccccc2NC(=O)CN2C(=O)NC3(CCCC3)C2=O)cc1	.	0.2%	4.5%	13.7%	-13.2%
CC1(C)N=C(N)N=C(N)N1c1ccc(F)cc1F	4.6%	0.7%	9.28µM*	6.1%	?
COc1ccc(-n2c(Cc3cccn3C)nnc2SCC(=O)NCc2ccco2)cc1	9.8%	56.2µM*	0.1%	0.0%	?
COc1cc(C2C(C#N)=C(N)N(N(C)C)C3=C2C(=O)CC(C)(C)C3)ccc1O (stereo unspecified)	-1.4%	-15.0%	84.2%	-6.3%	-16.2%
COC(=O)c1ccc(S(=O)(=O)N2CCN(C(c3ccccc3)c3ccccc3)CC2)n1C	4.9%	13.0%	?	-4.1%	10.4µM*
Cc1cc(N2CCN(c3ccccc3F)CC2)nc2cc(O)ccc12	-10.6%	-8.6%	0.0%	4.6%	10.4µM*
Cc1ccc(Cn2nc(C)c(C(=O)NCC(c3ccc(F)cc3)N3CCOCC3)c2Cl)cc1 (stereo unspecified)	.	2.4%	?	-3.0%	10.4µM*
COc1cccc(-n2c(=O)c3sc4ccccc4c3n(Cc3c(F)cccc3Cl)c2=O)c1	.	9.8%	.	.	.
COC(=O)C[C@@H]1CC[C@H](NC(=O)c2ccccc2)[C@@H](CO)O1	.	.	.	2.2%	.
COc1ccc(NC(=O)CC2C(=O)N(c3cccc(C)c3)C(=O)N2Cc2cccnc2)cc1 (stereo unspecified)	.	-3.1%	.	.	.
Cc1cccc(NC(=O)c2cccc(NC(=O)c3ccccc3)c2)n1	-35.7%	1.1%	13.1µM*	0.0%	0.1%
CCC(=O)NC(c1ccc(C)cc1)c1cc([N+](=O)[O-])c2cccnc2c1O (stereo unspecified)	14.7%	-28.9%	19.8%	27.0%[11.6 µM]	?
